Laboratory results taken from PubChem BioAssay (NCATS).
Inconclusive results are not listed. The source made the active and inactive calls. Unless noted, the call rests on the fitted dose curve; in most records, active means well fitted curve in the direction sought with a large enough effect; inconclusive means small, poorly fitted or top-dose-only effect, or another doubt; inactive means no such curve, though single readings can be large; an effect the other way counts as inactive or inconclusive.

Experiments:
[1] = Natriuretic polypeptide receptor (hNpr1) antagonism - Pilot counterscreen GloSensor control cell line (AID 1347045; calls by dose curve; further: series mostly up to about 38 µM; on the % scale 0 is the no-effect control and ±100 the full control effect)
How it was run: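 This counterscreen uses HEK293 cells expressing the GIP/pGS-40F cGMP biosensor. Compound-treated cells are challenged with 50 uM sodium nitroprusside, and the luciferase signal is compared before and after stimulation.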

[2] = target: Atrial natriuretic peptide receptor 1 (Homo sapiens) (UniProt P16066); assay: Natriuretic polypeptide receptor (hNpr1) antagonism - Pilot screen (AID 1347049; calls by dose curve;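 further: agonist-evoked cGMP luminescence read 20 min after hNppA addition; series mostly up to about 58 µM; on the % scale 0 is the no-effect control and ±100 the full control effect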)
Chain of Atrial natriuretic peptide receptor 1 (Homo sapiens) (P16066 whole entry, looked up): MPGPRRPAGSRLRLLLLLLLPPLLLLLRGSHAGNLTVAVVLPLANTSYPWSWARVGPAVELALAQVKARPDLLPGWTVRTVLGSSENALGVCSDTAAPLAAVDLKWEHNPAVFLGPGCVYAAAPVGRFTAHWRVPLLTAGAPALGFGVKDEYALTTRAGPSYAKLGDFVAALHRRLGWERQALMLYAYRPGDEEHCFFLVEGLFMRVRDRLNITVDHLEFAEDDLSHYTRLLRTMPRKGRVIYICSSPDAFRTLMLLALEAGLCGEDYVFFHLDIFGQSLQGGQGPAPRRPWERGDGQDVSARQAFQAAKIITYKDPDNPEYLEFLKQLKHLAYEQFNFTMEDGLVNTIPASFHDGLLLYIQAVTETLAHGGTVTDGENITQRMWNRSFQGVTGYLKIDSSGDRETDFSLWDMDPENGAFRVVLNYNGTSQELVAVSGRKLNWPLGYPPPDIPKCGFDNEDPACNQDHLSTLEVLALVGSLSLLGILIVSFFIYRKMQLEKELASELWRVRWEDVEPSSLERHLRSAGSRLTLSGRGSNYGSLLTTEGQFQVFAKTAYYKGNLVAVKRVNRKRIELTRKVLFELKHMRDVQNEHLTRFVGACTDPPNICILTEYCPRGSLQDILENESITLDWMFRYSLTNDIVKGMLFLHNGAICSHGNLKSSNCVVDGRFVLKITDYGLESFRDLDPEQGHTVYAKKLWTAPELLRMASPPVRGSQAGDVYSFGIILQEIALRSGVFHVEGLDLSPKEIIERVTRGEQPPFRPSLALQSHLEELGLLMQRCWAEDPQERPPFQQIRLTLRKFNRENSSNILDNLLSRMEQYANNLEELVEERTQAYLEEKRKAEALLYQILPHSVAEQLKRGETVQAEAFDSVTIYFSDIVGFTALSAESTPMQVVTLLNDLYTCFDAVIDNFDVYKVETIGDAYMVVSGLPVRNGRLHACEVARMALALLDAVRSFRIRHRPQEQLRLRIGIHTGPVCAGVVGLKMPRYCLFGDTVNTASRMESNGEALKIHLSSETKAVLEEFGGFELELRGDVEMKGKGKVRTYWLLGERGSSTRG
How it was run: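 Readout is cGMP-driven firefly luciferase luminescence in HEK293 cells carrying hNpr1 and a PDE5-domain GloSensor, read before and 20 min after 0.1 nM hNppA stimulation. Cells had 2% substrate reagent for 2 h and test compound for 30 min.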

[3] = target: Atrial natriuretic peptide receptor 2 (Homo sapiens) (UniProt P20594); assay: Natriuretic polypeptide receptor (hNpr2) antagonism - Pilot subtype selectivity assay (AID 1347050; calls by dose curve; further: potency means the concentration at half of the fitted maximal effect)
Chain of Atrial natriuretic peptide receptor 2 (Homo sapiens) (P20594 whole entry, looked up): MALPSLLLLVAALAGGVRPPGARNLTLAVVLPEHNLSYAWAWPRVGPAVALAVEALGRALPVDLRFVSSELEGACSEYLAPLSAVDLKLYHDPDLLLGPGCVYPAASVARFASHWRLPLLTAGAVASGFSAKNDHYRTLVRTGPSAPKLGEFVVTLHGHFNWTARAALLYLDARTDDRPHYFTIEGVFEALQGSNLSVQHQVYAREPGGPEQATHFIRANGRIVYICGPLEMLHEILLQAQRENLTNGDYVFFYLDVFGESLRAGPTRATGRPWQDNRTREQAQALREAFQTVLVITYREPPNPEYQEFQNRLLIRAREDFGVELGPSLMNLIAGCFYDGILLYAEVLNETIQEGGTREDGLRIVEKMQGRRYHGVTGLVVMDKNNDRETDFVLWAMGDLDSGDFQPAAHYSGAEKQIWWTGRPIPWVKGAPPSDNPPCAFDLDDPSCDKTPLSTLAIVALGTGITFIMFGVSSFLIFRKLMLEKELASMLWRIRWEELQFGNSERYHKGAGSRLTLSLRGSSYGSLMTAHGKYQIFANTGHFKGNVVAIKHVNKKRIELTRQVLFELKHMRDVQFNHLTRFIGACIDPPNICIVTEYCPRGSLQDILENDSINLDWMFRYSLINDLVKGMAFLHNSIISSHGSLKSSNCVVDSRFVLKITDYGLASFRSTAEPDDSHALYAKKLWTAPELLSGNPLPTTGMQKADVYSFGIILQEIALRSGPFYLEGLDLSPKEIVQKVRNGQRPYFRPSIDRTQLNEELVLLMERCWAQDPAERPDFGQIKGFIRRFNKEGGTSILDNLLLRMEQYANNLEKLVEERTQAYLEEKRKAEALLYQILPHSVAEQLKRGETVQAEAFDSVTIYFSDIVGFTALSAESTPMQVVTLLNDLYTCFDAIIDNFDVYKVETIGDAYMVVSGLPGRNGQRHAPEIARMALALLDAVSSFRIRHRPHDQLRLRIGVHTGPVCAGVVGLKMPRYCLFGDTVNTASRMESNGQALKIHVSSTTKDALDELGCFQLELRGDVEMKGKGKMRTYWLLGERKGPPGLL
How it was run: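 Pilot selectivity screen against hNpr2: HEK293 cGMP-sensor cells are treated with LOPAC1280 compounds, then with hNppC peptide at 1 nM final. The cGMP-driven luminescence change over 20 min at room temperature is the read-out.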

[4] = NS1 protein of Zika virus - qHTS assay to identify small molecule inhibitors in human HEK 293 cells (AID 1347053);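 further: series mostly up to about 46 µM; plate controls were infected untreated cells for no effect and uninfected cells for full effect; nearly all actives have a fitted effect of over 55% in size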
How it was run: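 Following 20 h seeding, HEK 293 cells took compound, then 1 h later ZIKV MR766 (MOI = 0.5). Incubation ran 24 h at 37 C before TR-FRET detection of NS1; a drop in signal indicates inhibition.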

[5] = target: T1, Tyrosine-protein phosphatase non-receptor type substrate 1 (Homo sapiens) + Leukocyte surface antigen CD47 (Homo sapiens) (UniProt P78324+Q08722); assay: CD47-SIRPalpha protein protein interaction - LANCE assay qHTS validation (AID 1347057; active means well fitted curve in the direction sought with a large enough effect in the signal ratio, with a control signal flat, not every such curve was filed as active; the % refers to the signal ratio; further: series mostly up to about 38 µM; 0% is about no effect)
T1 sequence (P78324 whole entry, looked up): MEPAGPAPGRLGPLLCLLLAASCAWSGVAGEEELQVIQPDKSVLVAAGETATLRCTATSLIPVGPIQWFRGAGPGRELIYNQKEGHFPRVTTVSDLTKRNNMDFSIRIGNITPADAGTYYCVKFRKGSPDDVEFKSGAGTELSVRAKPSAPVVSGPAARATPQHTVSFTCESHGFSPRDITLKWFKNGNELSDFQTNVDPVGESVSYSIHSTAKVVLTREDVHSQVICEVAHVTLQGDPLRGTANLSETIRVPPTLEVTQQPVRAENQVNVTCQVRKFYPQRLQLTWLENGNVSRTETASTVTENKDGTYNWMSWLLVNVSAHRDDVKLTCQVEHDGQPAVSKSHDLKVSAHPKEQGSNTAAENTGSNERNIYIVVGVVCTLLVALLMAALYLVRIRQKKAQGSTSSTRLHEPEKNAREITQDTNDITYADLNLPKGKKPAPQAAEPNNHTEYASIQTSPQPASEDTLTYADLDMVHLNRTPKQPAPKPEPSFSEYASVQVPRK
T1 sequence (Q08722 whole entry, looked up): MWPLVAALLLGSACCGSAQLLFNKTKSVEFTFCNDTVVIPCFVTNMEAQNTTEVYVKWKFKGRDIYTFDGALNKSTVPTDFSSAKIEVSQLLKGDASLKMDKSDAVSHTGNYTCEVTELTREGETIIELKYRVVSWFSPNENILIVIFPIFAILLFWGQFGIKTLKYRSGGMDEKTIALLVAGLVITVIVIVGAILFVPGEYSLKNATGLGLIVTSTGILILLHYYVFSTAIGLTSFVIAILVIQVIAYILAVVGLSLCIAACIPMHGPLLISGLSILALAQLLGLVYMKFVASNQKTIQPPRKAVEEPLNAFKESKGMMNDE
How it was run: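 First, His-tagged CD47 and Eu-labelled anti-His antibody met the compound for 30 min; next, site-specifically biotinylated SIRPalpha was added for 30 min; finally streptavidin-APC was added before reading the TR-FRET ratio.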

[6] = target: T1, Tyrosine-protein phosphatase non-receptor type substrate 1 (Homo sapiens) + Leukocyte surface antigen CD47 (Homo sapiens); assay: CD47-SIRPalpha protein protein interaction - HTRF assay qHTS validation (AID 1347058; active means well fitted curve in the direction sought with a large enough effect in the signal ratio, not every such curve was filed as active; the % refers to the signal ratio;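 further: recombinant soluble extracellular CD47 with His tag and biotinylated SIRPalpha domains; series mostly up to about 38 µM; 0% is about no effect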)
How it was run: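 TR-FRET read (Ch1/Ch2 ratio) of soluble extracellular CD47 and Avi-biotinylated SIRPalpha domains in PBS pH 7.4 with 0.05% IGEPAL; 7-point compound titration. Sequential 30 min room-temperature steps; non-biotinylated SIRPalpha as control inhibitor.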

[7] = target: T1, Tyrosine-protein phosphatase non-receptor type substrate 1 (Homo sapiens) + Leukocyte surface antigen CD47 (Homo sapiens); assay: CD47-SIRPalpha protein protein interaction - Alpha assay qHTS validation (AID 1347059);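 further: bead proximity luminescence from CD47 binding SIRPalpha after compound preincubation with SIRPalpha; on the % scale 0 is the no-effect control and ±100 the full control effect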
How it was run: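 Binding is measured by AlphaScreen proximity: Ni-NTA acceptor beads capture His-CD47, streptavidin donor beads capture biotin-SIRPalpha. Each of three additions (SIRPalpha with compound, CD47, beads) incubates 30 min at room temperature protected from light.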

[8] = target: Parathyroid hormone/parathyroid hormone-related peptide receptor (Homo sapiens) (UniProt Q03431); assay: qHTS for PTHR1 Agonists: Optimization Screen against the NCGC LOPAC library (AID 1347079);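 further: GloSensor cAMP luminescence in HEK-293 GP2 cells expressing human PTHR1 with IBMX; 0% is about no effect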
Chain of Parathyroid hormone/parathyroid hormone-related peptide receptor (Homo sapiens) (Q03431 whole entry, looked up): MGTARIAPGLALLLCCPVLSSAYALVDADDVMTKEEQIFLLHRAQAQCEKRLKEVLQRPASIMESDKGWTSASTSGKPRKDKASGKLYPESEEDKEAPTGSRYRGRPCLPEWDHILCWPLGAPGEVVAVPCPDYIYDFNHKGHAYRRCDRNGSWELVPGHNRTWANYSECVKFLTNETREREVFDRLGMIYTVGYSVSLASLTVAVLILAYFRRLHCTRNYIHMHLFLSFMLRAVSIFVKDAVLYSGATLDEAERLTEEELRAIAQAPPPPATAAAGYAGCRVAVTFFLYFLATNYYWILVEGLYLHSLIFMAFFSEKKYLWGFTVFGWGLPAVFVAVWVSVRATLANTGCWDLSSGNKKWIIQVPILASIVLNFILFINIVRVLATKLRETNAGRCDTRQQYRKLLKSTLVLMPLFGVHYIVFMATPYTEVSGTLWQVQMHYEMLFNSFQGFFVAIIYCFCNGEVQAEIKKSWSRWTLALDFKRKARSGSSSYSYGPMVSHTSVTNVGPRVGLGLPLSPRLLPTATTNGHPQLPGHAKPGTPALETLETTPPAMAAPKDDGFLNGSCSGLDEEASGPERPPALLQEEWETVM
How it was run: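 Compounds were tested across a qHTS titration. PTHR1-expressing GP2 cells report cAMP rises via GloSensor luminescence after 1 hr compound exposure at 37C with IBMX present.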

[9] = qHTS of pediatric cancer cell lines to identify multiple opportunities for drug repurposing: Primary screen for TC32 cells (AID 1347089); further: on the % scale 0 is the no-effect control and ±100 the full control effect; nearly all actives have a fitted effect of over 60% in size
How it was run: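 qHTS, TC32, 48 h drug treatment, CellTiter-Glo luminescence as a proxy for metabolically active cells; primary top concentration 46 µM (MIPE 11-pt, NPC 8-pt); confirmatory 11-pt.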

[10] = qHTS of pediatric cancer cell lines to identify multiple opportunities for drug repurposing: Primary screen for DAOY cells (AID 1347090);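 further: series mostly up to about 46 µM; plate controls were DMSO for no effect and bortezomib for full effect; nearly all actives have a fitted effect of over 55% in size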
How it was run: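 Cell viability, CellTiter-Glo luminescence; 500-1,000 cells/well, 8- or 11-point titration, 48 h compound exposure at 37 degrees C, 5% CO2. Controls: DMSO neutral, bortezomib 2.3 µM final as positive.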

C[N+](C)(C)CCOC(N)=O
inactive: Potency [1] | Potency [2] | Potency [3] | outcome [4] | outcome [5] | outcome [6] | Potency [7] | outcome [8] | Potency [9] | Potency [10]

CCCC(C(=O)OCCN(CC)CC)(c1ccccc1)c1ccccc1
inactive: Potency [1] | Potency [2] | outcome [4] | outcome [5] | outcome [6] | Potency [7] | outcome [8] | Potency [9]
active: Potency [3] 10.4 µM

CCc1c(C)[nH]c2c1C(=O)C(CN1CCOCC1)CC2 (stereo not given)
inactive: Potency [1] | Potency [2] | Potency [3] | outcome [4] | outcome [5] | outcome [6] | Potency [7] | outcome [8] | Potency [9] | Potency [10]

O=C(O)CN(CCOCCOCCN(CC(=O)O)CC(=O)O)CC(=O)O
inactive: Potency [1] | Potency [2] | Potency [3] | outcome [4] | outcome [5] | outcome [6] | Potency [7] | outcome [8] | activity change, negative = cytotoxic [9] 12.3% [at 0.594 µM] | activity change, negative = cytotoxic [10] 12.8% [at 0.597 µM]

C#CCN(C)CCCOc1ccc(Cl)cc1Cl
inactive: Potency [1] | Potency [2] | Potency [3] | outcome [4] | outcome [5] | outcome [6] | Potency [7] | outcome [8] | Potency [9] | Potency [10]

O=C(O)CP(=O)(O)O
inactive: Potency [1] | Potency [2] | Potency [3] | outcome [4] | outcome [5] | outcome [6] | Potency [7] | outcome [8] | Potency [9] | Potency [10]

CNCCC(Oc1ccccc1OC)c1ccccc1 (stereo not given)
inactive: Potency [1] | Potency [2] | Potency [3] | outcome [4] | outcome [5] | outcome [6] | Potency [7] | outcome [8] | Potency [9] | Potency [10]

CC(C)(Oc1ccc(CCNC(=O)c2ccc(Cl)cc2)cc1)C(=O)O
inactive: Potency [1] | Potency [2] | Potency [3] | outcome [4] | outcome [5] | outcome [6] | Potency [7] | outcome [8] | Potency [9] | Potency [10]

COc1ccc([C@@H]2Sc3ccccc3N(CCN(C)C)C(=O)[C@@H]2OC(C)=O)cc1
inactive: Potency [1] | Potency [2] | Potency [3] | outcome [4] | outcome [5] | outcome [6] | Potency [7] | outcome [8] | Potency [9] | Potency [10]

CCN(CC)CCNC(=O)c1ccc(NC(C)=O)cc1
inactive: Potency [1] | Potency [2] | Potency [3] | outcome [4] | outcome [5] | outcome [6] | Potency [7] | outcome [8] | Potency [9] | Potency [10]

CCN1CCC[C@H]1CNC(=O)c1c(O)c(Cl)cc(Cl)c1OC
inactive: Potency [1] | Potency [2] | Potency [3] | outcome [4] | outcome [5] | outcome [6] | Potency [7] | outcome [8] | Potency [9] | Potency [10]

CCCCCN(CCCCC)C(=O)C(CCC(=O)O)NC(=O)c1ccc(Cl)c(Cl)c1 (stereo not given)
inactive: Potency [1] | Potency [2] | Potency [3] | outcome [4] | outcome [5] | outcome [6] | Potency [7] | outcome [8] | Potency [9] | Potency [10]

CCCNC(C)C(=O)Nc1ccccc1C (stereo not given)
inactive: Potency [1] | Potency [2] | Potency [3] | outcome [4] | outcome [5] | outcome [6] | Potency [7] | outcome [8] | Potency [9] | Potency [10]

CCN1CCc2nc(N)oc2CC1
inactive: Potency [1] | Potency [2] | Potency [3] | outcome [4] | outcome [5] | Potency [7] | outcome [8] | Potency [10]

CNC1(C)C2CCC(C2)C1(C)C (stereo not given)
inactive: Potency [1] | Potency [2] | Potency [3] | outcome [4] | outcome [5] | outcome [6] | Potency [7] | outcome [8] | Potency [10]

CCn1nc(C(=O)O)c(=O)c2cc3c(cc21)OCO3
inactive: Potency [1] | Potency [2] | Potency [3] | outcome [4] | outcome [5] | Potency [7] | outcome [8] | Potency [9] | Potency [10]

CC(C)NNC(=O)c1ccncc1
inactive: Potency [1] | Potency [2] | Potency [3] | outcome [4] | outcome [5] | outcome [6] | Potency [7] | outcome [8] | Potency [10]

Cc1cc(C)c(/C=C2\C(=O)Nc3ccccc32)[nH]1
inactive: Potency [1] | Potency [2] | Potency [3] | outcome [4] | outcome [5] | Potency [7] | outcome [8] | Potency [9] | Potency [10]

NC(=O)c1cn(Cc2c(F)cccc2F)nn1
inactive: Potency [1] | Potency [2] | Potency [3] | outcome [4] | outcome [5] | outcome [6] | Potency [7] | outcome [8] | Potency [10]

c1cnc(N2CCN(Cc3ccc4c(c3)OCO4)CC2)nc1
inactive: Potency [1] | Potency [2] | Potency [3] | outcome [4] | outcome [5] | outcome [6] | Potency [7] | outcome [8] | Potency [10]

CCN(Cc1ccncc1)C(=O)C(CO)c1ccccc1 (stereo not given)
inactive: Potency [1] | Potency [2] | Potency [3] | outcome [4] | outcome [5] | outcome [6] | Potency [7] | outcome [8] | Potency [10]

CCCCNC(=O)NS(=O)(=O)c1ccc(C)cc1
inactive: Potency [1] | Potency [2] | Potency [3] | outcome [4] | outcome [5] | outcome [6] | Potency [7] | outcome [8] | Potency [9] | Potency [10]
